From PubChem BioAssay come the findings set out here.

Experiment [1] has as its system Human papillomavirus type 1a protein E7 (residues 44-93). The experiment in a line: small molecules binding HPV E7 44-93 – biochemical, small-molecule microarray, residues 44-93, 635 nm fluorescence, primary screen (AID 1108).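 Note: E7 fragment applied at 1 µg/mL in TBST for 1 h at 4 C; score combines spot fluorescence with its signal to noise ratio.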 The conditions noted are these: fluorescence 635 nm, higher = more signal.
Experiment [2] can be described thus: hepatitis C replication reporter changes, two-sided – Huh7 cells, luciferase reporter, HCV replication inhibitor project, primary screen (AID 1109).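 Note: huh7 hepatoma cells harbouring a luciferase neomycin HCV replicon reporter; luciferase luminescence as measure of HCV replicon replication; test concentration not given here.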 The conditions noted are these: Huh7 HCV replicon luciferase reporter, 48 h; higher = more signal. For orientation: Reporter assays use an easily measured gene product as a stand-in for the process of interest.
The target in experiment [3] is Left-right determination factor 2 (Homo sapiens) (UniProt O00292). The experiment in a line: small molecules binding LEFTY2 protein – biochemical, small-molecule microarray, 635 nm fluorescence scan, primary screen (AID 1110). Conditions: higher = more signal.
Experiment [4] has as its target Calmodulin-1 (Homo sapiens) (UniProt P0DP23). Nature of the experiment: small molecules binding calmodulin-1 with EGTA – biochemical, small-molecule microarray, Cy5-labelled CALM1, profiling panel (AID 1111).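 Note: labelled calmodulin applied in Tris saline Tween buffer holding calcium plus EGTA and DTT.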 The conditions noted are these: Cy5-CALM1 binding fluorescence, higher = more signal.
The target is the same in experiment [5]. The experiment in a line: small molecules binding Ca-loaded calmodulin-1 – biochemical, small-molecule microarray, Cy5-labelled CALM1, plus calcium, artefact control for SMM control-protein annotation, profiling panel (AID 1112).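 Note: score merges spot fluorescence with signal to noise from triplicate slides.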 Conditions: Cy5-CALM1 binding fluorescence, higher = more signal.
Experiment [6] is described as follows: probe aWnt5a binding to arrayed compounds – biochemical, biotinylated probe, 635/667 nm fluorescence, primary screen (AID 1113).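 Note: score merges 667 nm fluorescence intensity with signal-to-noise per printed feature.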 Conditions: small-molecule microarray, higher = more signal.
Experiment [7] can be described thus: probe aShh binding to arrayed compounds – biochemical, biotinylated probe, 635/667 nm fluorescence, primary screen (AID 1114).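 Note: probe is biotin-labelled aShh protein from a stem cell growth factor screen; measures binding of labelled protein to compounds printed on the slide; score merges feature fluorescence at 667 nm with signal-to-noise.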 Conditions: small-molecule microarray, higher = more signal.
A short description of experiment [8]: probe aNog binding to arrayed compounds – biochemical, biotinylated probe, 635/667 nm fluorescence, primary screen (AID 1115).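 Note: probe is biotinylated aNog protein used at 0.15 µg/mL for 1 h at 4 C; z-score combines 667 nm fluorescence of each spot with its signal to noise.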 Conditions: small-molecule microarray, higher = more signal.
Experiment [9] deals with Torsin-1A-interacting protein 1 (Homo sapiens) (UniProt Q5JTV8). The experiment in a line: compound microarray binding of lysate hLAP1 – cell lysate, small-molecule microarray, COS7 lysate, 635/667 nm fluorescence, primary screen (AID 1116). The conditions noted are these: 635 nm fluorescence, higher = more signal.
Experiment [10] addresses Alpha-bungarotoxin (Bungarus multicinctus) (UniProt P60615). The experiment in a line: compounds binding labelled alpha-BTX control protein – biochemical, small-molecule microarray, Alexa647 label, 635/667 nm fluorescence, artefact control for SMM control protein annotation, profiling panel (AID 1117). The conditions noted are these: alpha-BTX-A647 binding fluorescence, higher = more signal.

Torsin-1A-interacting protein 1 (Homo sapiens), sequence (Q5JTV8 whole entry, looked up): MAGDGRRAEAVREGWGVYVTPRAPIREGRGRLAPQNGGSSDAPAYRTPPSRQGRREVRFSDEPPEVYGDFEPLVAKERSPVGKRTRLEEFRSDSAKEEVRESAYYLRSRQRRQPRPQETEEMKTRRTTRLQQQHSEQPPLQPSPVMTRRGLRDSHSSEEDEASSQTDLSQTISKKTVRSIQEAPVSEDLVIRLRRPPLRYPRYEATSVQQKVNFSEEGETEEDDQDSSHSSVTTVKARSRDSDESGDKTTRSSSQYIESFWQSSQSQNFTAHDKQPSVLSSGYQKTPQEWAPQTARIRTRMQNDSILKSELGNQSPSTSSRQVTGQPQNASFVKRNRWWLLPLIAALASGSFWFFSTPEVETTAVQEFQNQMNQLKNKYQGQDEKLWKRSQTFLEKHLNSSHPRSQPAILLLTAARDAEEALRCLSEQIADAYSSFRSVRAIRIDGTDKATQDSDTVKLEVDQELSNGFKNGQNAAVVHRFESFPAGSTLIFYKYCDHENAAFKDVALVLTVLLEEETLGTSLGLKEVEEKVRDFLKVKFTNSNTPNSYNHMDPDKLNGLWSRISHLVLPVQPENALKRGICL
Left-right determination factor 2 (Homo sapiens), sequence (O00292 whole entry, looked up): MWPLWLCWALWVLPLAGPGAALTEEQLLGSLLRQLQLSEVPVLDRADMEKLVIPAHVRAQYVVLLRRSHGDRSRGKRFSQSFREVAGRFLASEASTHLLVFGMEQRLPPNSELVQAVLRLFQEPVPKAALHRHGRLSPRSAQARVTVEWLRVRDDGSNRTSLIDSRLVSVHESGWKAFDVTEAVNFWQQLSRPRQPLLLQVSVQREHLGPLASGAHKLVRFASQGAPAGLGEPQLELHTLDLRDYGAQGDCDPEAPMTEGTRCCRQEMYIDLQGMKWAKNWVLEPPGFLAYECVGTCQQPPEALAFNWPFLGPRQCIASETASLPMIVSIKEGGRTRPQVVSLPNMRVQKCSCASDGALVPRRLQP
Alpha-bungarotoxin (Bungarus multicinctus), sequence (P60615 whole entry, looked up): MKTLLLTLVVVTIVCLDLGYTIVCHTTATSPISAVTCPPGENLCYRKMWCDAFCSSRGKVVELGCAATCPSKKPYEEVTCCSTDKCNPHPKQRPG

Regarding `CC(=O)OC[C@H]1O[C@H](C#CCC2CCCCC2)C=C[C@@H]1OC(C)=O`, the composite z-score in [1] was 1.12; in experiment [3] it was 0.992; in [4] it was 0.235; in [5], -0.26; in [6], -0.154; in experiment [7], 0.194. For the same compound, the results for the composite z-score in experiment [8], in experiment [9] and in [10] were 0.129, 0.471 and 0.36, respectively. The z-score in experiment [2] was -2.57.
As to `COC(=O)[C@H](C)NC(=O)CCC1CC(OC(=O)NCCc2ccc(F)cc2)CC2(CCCC(COC(=O)NCCOc3ccccc3)O2)O1` (stereo not given in full), the composite z-score in experiment [1] is 1.36; in [3], 0.781; in experiment [4], 1.55; in [5], 0.236; in [6], 0.055; in experiment [7] it was 0.123. Further, the composite z-score in experiment [8] was -0.109; in [9], 0.928; in experiment [10], 0.837. Besides, the z-score in experiment [2] is -0.213.
As to `O=C1[C@H]2[C@H]3[C@H](O)[C@H](O)CC(=NOC[C@@H](O)COCc4ccco4)[C@@H]3CC[C@H]2C(=O)N1Cc1ccc2c(c1)OCO2`, the composite z-score was -0.772 in experiment [1]; 1.44 in [3]; -0.982 in [4]; -2.03 in experiment [5]; -0.172 in experiment [6]; -0.123 in experiment [7]. Also, the composite z-score is -0.34 in experiment [8], 0.0886 in experiment [9] and 0.0167 in [10]. This compound showed a z-score in [2] of 0.0878.
As for `CO[C@@H]1[C@H](O)CO[C@H]1C=Cc1ccccc1`, the composite z-score in experiment [1] was 0.258; in [3], 0.509; in [4] it was -0.0028; in experiment [5] it was -0.144; in experiment [6], 0.0078; in experiment [7], -0.16. Moreover, the composite z-score in experiment [8] is -0.0563; in experiment [9], 0.0195; in [10] it was 0.241. Moreover, the z-score in experiment [2] is -0.696.
For `C[C@@H]1CC[C@H]2C(=O)O[C@@H](CN=[N+]=[N-])CN2[C@H]1c1ccc(Br)cc1`, the composite z-score was 1.23 in experiment [1]; 0.672 in experiment [3]; 0.169 in [4]; -0.425 in experiment [5]; -0.262 in [6]; -0.32 in [7]. In addition, the composite z-score in [8] was -0.571; in experiment [9], 0.0942; in [10], 0.601. Also, the z-score in [2] is -4.98.
With `CC(CCN1CCCc2nc(C)c(C)cc21)=NOC[C@@H](O)COCc1ccco1`, the composite z-score in [1] was -2.03; in [3], 1.73; in [4], 0.264; in experiment [5], -2.31; in experiment [6], 0.937; in experiment [7] it was 2.26. Moreover, the figures for the composite z-score in experiment [8], in experiment [9] and in experiment [10] were 1.75, 2.57 and 1.94, respectively. In addition, in experiment [2], the z-score was -0.62.
On to `CCOC(=O)[C@H](CC(C)C)NC(=O)CCC1CC(OC(=O)NCc2ccc3c(c2)OCO3)CC2(CCCC(COC(=O)NCCc3ccc(Cl)cc3)O2)O1` (stereo not given in full), for which the composite z-score was 0.838 in [1]; 0.582 in experiment [3]; -0.131 in experiment [4]; -0.572 in experiment [5]; -0.0556 in [6]; -0.283 in [7]. Further, the composite z-score in [8] is -0.363; in [9], 0.426; in experiment [10], 0.983. In experiment [2], this compound yielded a z-score of 0.225.
With `CCN1C(=O)[C@H]2[C@H]3[C@H](O)[C@H](O)CC(=NO[C@@H](C)c4cc(-c5c(C)cc(C)cc5C)no4)[C@@H]3CC[C@H]2C1=O`, the composite z-score in experiment [1] is 1.02; in [3], 0.685; in experiment [4], 0.224; in experiment [5], -0.525; in experiment [6] it was -0.0799; in experiment [7], -0.0146. Moreover, the composite z-score was -0.177 in [8], 0.952 in [9] and 1.02 in experiment [10]. Besides, the z-score in experiment [2] is -0.946.
As for `O=C1C[C@@H](O)[C@@H](O)[C@@H]2[C@@H]3C(=O)N(c4ccc(F)cc4F)C(=O)[C@@H]3CC[C@H]12`, the composite z-score is 0.473 in experiment [1]; 0.681 in [3]; -0.134 in experiment [4]; -0.519 in experiment [5]; -0.0718 in experiment [6]; -0.18 in [7]. Besides, the values for the composite z-score in experiment [8], in experiment [9] and in experiment [10] were -0.213, 0.82 and 0.0317, respectively. In [2], the z-score is -0.313.
Take `COC(=O)[C@H](C)NC(=O)CCC1CC(OC(=O)NCc2cccc3ccccc23)CC2(CCCC(COC(=O)NCCc3ccccc3OC)O2)O1` (stereo not given in full): the composite z-score is 1.39 in [1]; 0.621 in experiment [3]; 0.75 in experiment [4]; -0.37 in [5]; -0.15 in [6]; 0.0141 in [7]. The composite z-score in experiment [8] worked out at 0.0356; in [9], 0.787; in [10], 0.638. In addition, the z-score in experiment [2] was -0.314.
`CC(C)=NOC[C@@H](O)[C@H]1O[C@@H]2OC(C)(C)O[C@@H]2[C@H]1O`: the composite z-score in [1] is 0.855; in experiment [3], 0.989; in experiment [4], 0.0985; in [5], -0.29; in experiment [6], 0.163; in experiment [7], 0.0952. Moreover, the composite z-score in experiment [8] is -0.191; in experiment [9], 0.243; in experiment [10], 0.154. Also, the z-score in experiment [2] was 0.674.
In the case of `COC(=O)[C@H](C)NC(=O)CCC1CC(OC(=O)NCc2cccc3ccccc23)CC2(CCCC(COC(=O)NCc3ccccc3)O2)O1` (stereo not given in full), the composite z-score was 1.15 in experiment [1]; 0.648 in experiment [3]; 0.426 in experiment [4]; -0.543 in [5]; -0.0721 in [6]; -0.206 in experiment [7]. For the same compound, the figures for the composite z-score in experiment [8], in experiment [9] and in experiment [10] were -0.495, 0.177 and 0.389, respectively. This compound also came in with a z-score in experiment [2] of -0.922.
Take `CC(C)CON=C1C[C@@H](O)[C@@H](O)[C@@H]2[C@@H]3C(=O)N(Cc4ccccc4)C(=O)[C@@H]3CC[C@H]12`: the composite z-score in experiment [1] was -0.106; in experiment [3], 0.623; in experiment [4] it was -0.144; in experiment [5] it was -0.414; in experiment [6], -0.0107; in experiment [7] it was -0.324. The composite z-score in [8] was -0.169; in [9] it was 0.163; in experiment [10] it was 0.506. The compound also showed a z-score in experiment [2] of -1.14.
Take `CC(=O)OC[C@H]1O[C@H](CCON=C(C)CCN2CCCc3nc(C)c(C)cc32)C=C[C@@H]1OC(C)=O`: the composite z-score is 1.33 in experiment [1]; 0.686 in [3]; -0.191 in experiment [4]; -0.947 in experiment [5]; -0.0229 in experiment [6]; -0.138 in experiment [7]. The composite z-score in experiment [8] was 0.189; in [9], 0.489; in experiment [10], 0.133. Besides, the z-score in experiment [2] is -0.186.
Consider `CO[C@H]1COC(=O)CCC[C@H](C)[C@@H](OC)COC(=O)CC=C[C@@H]1C`, for which the composite z-score was -0.431 in [1]; 0.966 in [3]; -0.946 in [4]; -1.1 in experiment [5]; -0.191 in experiment [6]; -0.0248 in [7]. Also, the composite z-score in experiment [8] is -0.267; in [9] it was 0.387; in experiment [10], 0.0355. Also, in experiment [2], the z-score is -1.63.
As to `CC(CCC(=O)OC[C@H]1O[C@H](C#Cc2ccccc2)C=C[C@@H]1Oc1ccc(C)cc1)=NO[C@H](C)c1cn([C@@H]2COC[C@H]2O)nn1`, the composite z-score in [1] was -0.231; in experiment [3], 0.431; in experiment [4], -0.411; in experiment [5] it was -0.208; in [6], -0.0512; in experiment [7], -0.138. The figures for the composite z-score in experiment [8], in experiment [9] and in [10] were 0.354, -0.465 and -0.493, respectively. The compound further showed a z-score in experiment [2] of -1.66.
As for `CC(C)C(=O)N[C@H]1CCCN1C(=O)C=Cc1ccccc1`, the composite z-score in [1] is 0.531; in experiment [3] it was 0.681; in experiment [4], -0.266; in experiment [5], -0.306; in experiment [6], 0.0495; in experiment [7], 0.3. Further, the figures for the composite z-score in experiment [8], in experiment [9] and in experiment [10] were 0.254, 0.289 and 0.0359, respectively. The same compound displayed a z-score in [2] of -0.206.
